Assay results taken from PubChem BioAssay AID652054 (National Center for Advancing Translational Sciences (NCATS), 2013).
The whole screen tested about 360,000 compounds, of which about 9,100 (2.5%) were called active. Roughly 4% stayed inconclusive and do not appear here. Rule as the data show it: active = max response below about -50%; inconclusive = no clear call, values can overlap the other calls; inactive = above that. Many of the other results were omitted from the sample, so actives are more common in it than they were.

Biological target: D(3) dopamine receptor (Homo sapiens) (UniProt P35462)
Sequence (P35462 whole entry, looked up): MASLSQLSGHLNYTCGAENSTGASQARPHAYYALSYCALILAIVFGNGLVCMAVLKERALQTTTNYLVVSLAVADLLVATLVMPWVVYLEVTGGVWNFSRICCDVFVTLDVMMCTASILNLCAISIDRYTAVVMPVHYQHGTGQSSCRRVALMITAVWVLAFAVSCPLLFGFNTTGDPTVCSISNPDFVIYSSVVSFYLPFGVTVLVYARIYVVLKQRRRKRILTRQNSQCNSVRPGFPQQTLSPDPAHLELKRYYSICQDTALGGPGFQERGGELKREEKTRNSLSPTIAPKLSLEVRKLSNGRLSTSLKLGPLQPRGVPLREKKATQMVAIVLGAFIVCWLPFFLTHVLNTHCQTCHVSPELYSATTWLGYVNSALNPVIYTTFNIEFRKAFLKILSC
Assay: qHTS of D3 Dopamine Receptor Antagonist: qHTS
Conditions: D3R cells, DiscoveRx beta-arrestin luminescence, antagonist mode; active compounds read low
How it was run: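 Cells plated overnight at 1500 cells/well, then exposed to library compounds with dopamine controls for 90 minutes at 37 degrees C. DiscoveRx reagent added for 30–60 minutes at room temperature; luminescence read, quantitative HTS format.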
% is scaled to controls: 0 for no effect and ±100 for the full control effect.

Compound	max response, negative = inhibition
Cc1cc(=O)c2ccc(NC(=O)c3ccccc3)cc2[nH]1	13.3% (inactive)
COc1ccc(C(NC(=O)C2CCN(CCCc3ccccc3)CC2)c2cccs2)cc1 (stereo unspecified)	-15.9% (inactive)
CCOC(=O)[C@]12CCCC=C1N(CCC1=CCCCC1)C(=O)[C@H](CC(=O)N1CCCCC1)C2	6.86% (inactive)
COc1ccc(S(=O)(=O)N2CCOCC2)c(C)c1C	-69.1% (active)
COc1cccc(-c2cnc3c(NC(C)=O)cc(-c4cc(F)ccc4OC)cn23)c1	-14.2% (inactive)
CCOC(=O)[C@H]1Nc2ccc(Cl)cc2[C@@H]2[C@H]1C1CC(c3ccccc31)N2C(=O)OCc1ccccc1 (stereo partly specified)	-1.57% (inactive)
CC[C@]1(C(=O)OC)[C@H]2C(=O)N(Cc3ccccc3)C(=O)[C@H]2[C@H]2CN=C(SCc3ccc(Cl)cc3)N21	-3.9% (inactive)
CC1CN(C(=O)CCC(=O)NC2CCN(Cc3ccccc3)CC2)c2ccccc2O1 (stereo unspecified)	-13.6% (inactive)
Oc1ccc(N=Nc2nccs2)c(O)c1	-73.7% (active)
COc1ccccc1NC(=O)CCN1CCN(c2ccc(Cl)cc2)CC1	-52.9% (active)
C[C@H](CO)N1C[C@H](C)[C@@H](CN(C)S(=O)(=O)c2ccc(Oc3ccccc3)cc2)OCc2cn(nn2)CCCC1=O	2.13% (inactive)
CC(C)Cc1nc(N2CCOCC2)c(C#N)c2c1CCC2	36.7% (inactive)
Cc1nnc(SC(C)C(=O)c2c[nH]c3ccccc23)n1C1CC1 (stereo unspecified)	20.8% (inactive)
Cc1ccccc1S(=O)(=O)N1[C@@H](c2cccc(Cl)c2)C(C(=O)OC(C)(C)C)=CC[C@H]1c1ccc(Cl)cc1	6.92% (inactive)
CCN(CC)CCNC(=O)c1ccc(NC(=O)c2cc(-c3ccncc3)nc3ccccc23)cc1	-11% (inactive)
OC(COc1ccc(F)cc1Cl)CN1CCc2ccccc2C1 (stereo unspecified)	-83.8% (active)
COc1ccc(NC(=O)c2ccc(C#CC(C)(C)O)cc2)cc1	-1.8% (inactive)
COc1ccc(C(=O)N2CCCCC2c2cc(C(=O)Nc3ccccc3)no2)cc1 (stereo unspecified)	-19.9% (inactive)
COc1ccc2c(c1OC)C(=O)OC2Nc1nc(-c2ccccc2)cs1 (stereo unspecified)	-73.2% (active)
COC(=O)c1ccc(Oc2nc(Nc3ccc(F)cc3)nc(N3CCCC3)n2)cc1	-22.6% (inactive)
O=C(Nc1ccc(F)cc1)Nc1nnc([C@H]2C[C@H](O)[C@@H](CO)O2)s1	16.1% (inactive)
COC(=O)CN1C(C)=Nc2ccc(Br)cc2C1c1ccccc1 (stereo unspecified)	-64% (active)

Compound	max response, negative = inhibition
COc1ccc([C@H]2CC(=O)C[C@@H](CCn3cc(CC4CCCC4)nn3)O2)cc1	5.27% (inactive)
CCCCc1c(-c2ccc(Br)cc2)ncn1CCc1ccccc1OC	65.6% (inactive)
CCc1cc(C(=O)N(CC)CC(=O)Nc2c(F)cccc2F)sc1C	0% (inactive)
CN(C)CC/C=C1\c2ccccc2CSc2ccccc21	-54.4% (active)
CC(C)c1cc(Cn2c3ccccc3c(=O)n2C(C)Cn2cc(C3CC3)nn2)on1 (stereo unspecified)	0.832% (inactive)
CCc1nnc(NC(=O)c2cc(S(=O)(=O)N3CCCCC3)ccc2C)s1	-2.53% (inactive)
COc1ccccc1CC1(C)C(=O)Nc2ccc(OC(F)(F)F)cc21 (stereo unspecified)	-16.9% (inactive)
CCCCc1ccc(S(=O)(=O)NC(=O)C2(C)CCN2C(=O)c2ccccc2)cc1 (stereo unspecified)	0.751% (inactive)
Cc1ccc(S(=O)(=O)NC(=O)N2CCCN(Cc3ccc(F)cc3)CC2)cc1	-51.3% (active)
O=C(c1ncn2c1c(=O)[nH]c1ccccc12)N1CCc2ccccc2C1	1.07% (inactive)
COCCNc1ncnc2c1ncn2[C@H]1CN(CCN2CCOCC2)C[C@@H](CO)O1	-14.7% (inactive)
CCCCCCNS(=O)(=O)c1ccccc1Br	0% (inactive)
Fc1ccccc1/C=N/n1c(-c2cccnc2)n[nH]c1=S	-11.6% (inactive)
CC(=O)c1cccc(-c2cnc3c(NC=O)cc(-c4ccc(N(C)C)cc4)cn23)c1	4.39% (inactive)
Cc1ccc([C@H]2C[C@H](O)[C@@H](n3cc(COC(=O)c4ccccc4)nn3)CN2CC2CCCCC2)cc1	1.62% (inactive)
Cc1ccc(Cl)c(OCC(=O)N2CCc3ccccc3C2)c1	1.13% (inactive)
CC(C)NC(=O)C1(C)CCCCCN1C(=O)c1ccc(-c2ccccc2)cc1 (stereo unspecified)	15.2% (inactive)
Cc1ccc(NC(=O)CCC(=O)N/N=C/c2ccco2)c(C)c1	16.8% (inactive)
CN1C(=O)/C(=N/OC(=O)c2ccccc2Br)c2ccccc21	0.409% (inactive)
Cc1ccc(S(=O)(=O)Nc2nc3ccccc3nc2N2CCc3ccccc3C2)cc1	-50.8% (active)
CC(=O)N1C[C@@H](CO)[C@@H](N(C)C(=O)c2ccco2)C[C@H]1c1ccccc1	0% (inactive)
COc1cccc(CNC(=O)[C@@H]2CCCN2C(=O)[C@@H]2CCCN2C(=O)c2ccccc2)c1	-10.4% (inactive)

Compound	max response, negative = inhibition
CCOC(=O)C1(C)CCCN(C(=O)c2cccc(Cl)c2)C1 (stereo unspecified)	-16.8% (inactive)
CC(=O)Nc1ccc(C=CC(=O)c2ccc([N+](=O)[O-])cc2)cc1	1.23% (inactive)
COC(=O)C[C@@H]1C=C[C@@H](NC(=O)c2ccc3c(c2)OCO3)[C@@H](CO)O1	-7.72% (inactive)
Cc1cc(NC(=O)c2cc3ccccc3o2)no1	3.37% (inactive)
CC(C(=O)O)n1cnc2sc3c(c2c1=O)CCCC3 (stereo unspecified)	20% (inactive)
C[C@H]1CN([C@@H](C)CO)C(=O)CCCn2nncc2CO[C@@H]1CN(C)Cc1ccc(Oc2ccccc2)cc1	-10.5% (inactive)
CCCS(=O)(=O)NC(=O)C1(C)CCCN(C(=O)c2cc(C)on2)C1 (stereo unspecified)	2.9% (inactive)
Cc1ccc2nc(-c3ccco3)c(Cc3cccc(Cl)c3)n2c1	-5.94% (inactive)
CCOC(=O)N(C)c1c(CC)nc2c(OCc3ccccc3C(=O)OC)cccn12	-50.7% (active)
O=C(c1ccc(Cl)cc1)c1ccc(OCC(O)CN2CCCCC2)cc1 (stereo unspecified)	-2.74% (inactive)
CSc1ccc(CN2CCC2(C)C(=O)NCc2ccccc2Br)cc1 (stereo unspecified)	33.4% (inactive)
O=C(O)c1ccccc1/C=N/Nc1ccc(S(=O)(=O)Nc2ccc(Cl)cc2)cc1[N+](=O)[O-]	6.67% (inactive)
CCOC(=O)N1CCN(C(=O)C[C@@H]2C[C@@]3(C(=O)OC)CCCCC=C3N(CCC3=CCCCC3)C2=O)CC1	18.8% (inactive)
Cc1cccc(C)c1NC(=O)CSc1nc2c([nH]1)c(=O)n(C)c(=O)n2C	-7.1% (inactive)
CCN(CC(=O)Nc1ccc(NC(C)=O)cc1)C(=O)C1CC(=O)N(c2ccc3c(c2)OCCO3)C1 (stereo unspecified)	19% (inactive)
CCN(CC)S(=O)(=O)c1cc([N+](=O)[O-])ccc1N=Nc1c(O)n(C)c2ccccc12	3.23% (inactive)
CCN1CCN(c2nc(Nc3cccc(F)c3)nc(N)c2[N+](=O)[O-])CC1	-76.5% (active)
C=CCC[C@@H](CCCCC)OC(=O)/C=C/[C@@H](O)[C@H](O)C[C@H](O)CC=C	5.67% (inactive)
CN(Cc1ccccc1)C(=O)[C@@H]1CCCN1C(=O)[C@@H]1CCCN1C(=O)c1c(F)cccc1F	-11.2% (inactive)
CC(=O)c1cccc(-c2cnc3c(NC=O)cc(-c4ccccc4Oc4ccccc4)cn23)c1	31% (inactive)
COC(=O)CN1C(=O)C(O)=C(C(C)=O)C1c1ccc([N+](=O)[O-])cc1 (stereo unspecified)	-23.2% (inactive)
O=S(=O)(c1ccc(Cl)cc1)c1nc(-c2ccccc2F)oc1NCCN1CCOCC1	-10.5% (inactive)

Compound	max response, negative = inhibition
Nc1nnc(SCC(=O)Nc2ccc3nc(SCC(=O)Nc4ccccc4)sc3c2)s1	0.758% (inactive)
CC(C)(C)C(=O)c1c(N)[nH]c(C(=O)c2ccccc2)c1-c1ccc(F)cc1	4.8% (inactive)
O=C1C(Cl)=C(Oc2ccccc2)C(=O)c2ccccc21	-90.6% (active)
O=S(=O)(c1ccc(Br)cc1)c1nc(-c2ccccc2)oc1N1CCOCC1	-1.47% (inactive)
CCOC(=O)N1CCN(C(c2ccnc3ccccc23)c2nnnn2-c2c(C)cccc2C)CC1 (stereo unspecified)	-7.2% (inactive)
Cc1cc(C)n(-c2ccc(Cl)c(C(=O)O)n2)n1	-86.2% (active)
COC(=O)[C@@]12C[C@@H](CC(=O)N3CCC(c4ccccc4)CC3)C(=O)N(Cc3ccccc3)C1=CCC(C)(C)C2	15.3% (inactive)
CCc1ccc2c(c1)C1(NN=C(c3ccccc3)S1)C(=O)N2 (stereo unspecified)	-60.6% (active)
CN(C)C(=O)c1cccc(-c2cnc3sc(NCc4ccc5c(c4)OCO5)nn23)c1	59.7% (inactive)
N#Cc1ccc(CSc2nnc(-c3ccccn3)n2-c2ccc(Cl)cc2)cc1	-15.7% (inactive)
Cc1nccn1-c1ccc(NC(=O)[C@H]2O[C@@H](n3cnc4c(N)ncnc43)[C@H](O)[C@@H]2O)cc1	9.64% (inactive)
CN(CCO)C(=O)c1nc[nH]c1C(=O)N(C)Cc1ccccc1	-16.2% (inactive)
COc1ccc(OC)c(NC(=O)c2sc3nc(C)cc(C)c3c2N)c1	22.5% (inactive)
CCN1CCN(C(c2cccnc2)c2cc(Cl)c3cccnc3c2O)CC1 (stereo unspecified)	-91.7% (active)
COc1cc(/C=N/n2c(C)n[nH]c2=S)ccc1OCc1ccccc1	4.09% (inactive)
COc1ccc2c(c1)CCCO[C@]21O[C@H](CCO)C[C@H](O)[C@H]1O	-5.1% (inactive)
CC1(C)CC(=O)C=C(NCCCNC2CCCCC2)C1	1.63% (inactive)
C[C@@H](NC(=O)OC(C)(C)C)c1nnc(S(=O)(=O)Cc2ccccc2)o1	-110% (active)
CN(CC(=O)NC(=O)Nc1ccccc1F)Cc1ccccc1	-19.2% (inactive)
Cc1ccccc1Cn1c(C)c(C(=O)NCc2cccc(C(F)(F)F)c2)sc1=O	-29.9% (inactive)
